From PubChem BioAssay (EPA / NIEHS)
The source made the active and inactive calls. How the source made its calls: active means hit-call score of the fitted dose curve at least 0.9, where 1 is the maximum; inactive means score below 0.9.

Experiments:
[1] = ATG_GLI_CIS: Attagene CIS-FACTORIAL HepG2 Assay for human Zinc Finger Protein GLI1 (AID 2282945); details: HepG2, Attagene cis-factorial reporter mRNA, GLI element; actives raise or lower the signal
Procedure, shortened: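 HepG2 cells transiently transfected with cis-promoter multiplexed reporter units report endogenous transcription factor activity. After 24 h chemical exposure, reporter mRNA was quantified by RT-PCR, 6-FAM labelling, HpaI digestion and capillary electrophoresis, with bidirectional fitting against DMSO.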

[2] = ATG_GRE_CIS: Attagene CIS-FACTORIAL HepG2 Assay for human Glucocorticoid Response Elements (GRE) (AID 2282947); details: HepG2 GRE cis-reporter, Attagene multiplex mRNA; actives raise or lower the signal
Procedure, shortened: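 HepG2 cells transiently transfected with multiple cis-promoter reporter units measure endogenous TF activity; 24 h compound exposure. Reporter mRNA quantified by RT-PCR, FAM labelling, HpaI digestion and capillary electrophoresis; bidirectional fit vs DMSO baseline.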

[3] = ATG_ISRE_CIS: Attagene CIS-FACTORIAL HepG2 Assay for human Interferon Regulatory Factor 1 (IRF1) binding to an Interferon-Stimulated Response Element (ISRE) (AID 2282948); details: HepG2 ISRE cis-reporter (Attagene), mRNA transcription readout; actives raise or lower the signal
Procedure, shortened: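 Cell-based cis-reporter assay; HepG2; 24 h exposure; reporter mRNA by RT-PCR plus capillary electrophoresis fluorescence; activity in either direction scored relative to DMSO.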

[4] = ATG_M_32_CIS: Attagene CIS-FACTORIAL HepG2 Assay for M32 Transcription Factor (Internal Marker) (AID 2282949); details: HepG2 Attagene cis-factorial M32 reporter, mRNA; actives raise or lower the signal;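 further: background control marker of the multiplexed CIS panel rather than a real target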
Procedure, shortened: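 Internal background marker read-out: RT-PCR/capillary electrophoresis fluorescence of reporter transcripts from transiently transfected HepG2 cells after 24 h chemical exposure. Activity fitted bidirectionally relative to DMSO negative control.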

[5] = ATG_M_06_CIS: Attagene CIS-FACTORIAL HepG2 Assay for M06 Transcription Factor (Internal Marker) (AID 2282950); details: HepG2 Attagene CIS-FACTORIAL M06 internal marker reporter; actives raise or lower the signal
Procedure, shortened: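 Terse: HepG2, transient MRTU transfection (FuGene 6), 24 h dosing; total RNA, oligo(dT) RT, PCR, FAM label, HpaI cut, capillary electrophoresis; bidirectional fit vs DMSO baseline; background-control endpoint.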

[6] = molecular target: Hypoxia-inducible factor 1-alpha (Homo sapiens) (UniProt Q16665); experiment: ATG_HIF1a_CIS: Attagene CIS-FACTORIAL HepG2 Assay for human Hypoxia Inducible Factor 1 (HIF1A) (AID 2282951); details: HepG2 Attagene cis-factorial HIF1a reporter transcription; actives raise or lower the signal
Procedure, shortened: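 HepG2 cells transiently transfected with multiple cis-regulated reporter transcription units measure endogenous transcription factor activity. After 24 h exposure, reporter mRNA is quantified by RT-PCR with 6-FAM labelling, HpaI digestion and capillary electrophoresis. Bidirectional fitting against DMSO.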

[7] = molecular target: Hepatocyte nuclear factor 6 (Homo sapiens) (UniProt Q9UBC0); experiment: ATG_HNF6_CIS: Attagene CIS-FACTORIAL HepG2 Assay for human Hepatocyte Nuclear Factor 6 (HNF6) (AID 2282952); details: HepG2 Attagene cis-factorial HNF6 reporter transcription; actives raise or lower the signal
Procedure, shortened: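 HepG2 cells transiently transfected with cis-element-driven multiple reporter transcription units, dosed 24 h; reporter mRNA quantified by RT-PCR, FAM primer extension, HpaI digestion and capillary electrophoresis; bidirectional fit versus DMSO baseline.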

[8] = molecular target: Heat shock factor protein 1 (Homo sapiens) (UniProt Q00613); experiment: ATG_HSE_CIS: Attagene CIS-FACTORIAL HepG2 Assay for human Heat Shock Transcription Factor 1 (HSE) (AID 2282953); details: HepG2 HSE cis-reporter, Attagene RNA transcription; actives raise or lower the signal
Procedure, shortened: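 Read-out: fluorescence of reporter-specific RT-PCR fragments separated by capillary electrophoresis. HepG2 carrying transfected cis-element reporter units; 24 h dosing; activity fitted in both directions relative to DMSO baseline.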

[9] = ATG_MRE_CIS: Attagene CIS-FACTORIAL HepG2 Assay for human Metal Responsive Element (MRE) (AID 2282954); details: HepG2 MRE cis-reporter transcription, Attagene multiplex; actives raise or lower the signal
Procedure, shortened: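 HepG2 cells transiently transfected with multiple cis-element reporter units measure endogenous MTF1-driven transcription. After 24 h compound exposure, reporter mRNA is quantified by RT-PCR with 6-FAM labelling, HpaI digestion and capillary electrophoresis; bidirectional fits versus DMSO.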

[10] = ATG_PBREM_CIS: Attagene CIS-FACTORIAL HepG2 Assay for human Phenobarbital-responsive Enhancer Module (PBREM) (AID 2282955); details: HepG2 PBREM cis-reporter, Attagene multiplexed transcription; actives raise or lower the signal
Procedure, shortened: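 HepG2 cells transiently transfected with multiple cis-regulated reporter units measure endogenous transcription factor activity; 24 h compound exposure. Reporter mRNA quantified by RT-PCR, fluorescent labelling, HpaI digestion and capillary electrophoresis; bidirectional fit versus DMSO.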

[11] = molecular target: Paired box protein Pax-6 (Homo sapiens) (UniProt P26367); experiment: ATG_Pax6_CIS: Attagene CIS-FACTORIAL HepG2 Assay for human Paired Box 6 (PAX6) (AID 2282956); details: HepG2 CIS-FACTORIAL PAX6 reporter transcription, RNA readout; actives raise or lower the signal
Procedure, shortened: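 Multiplexed cis-reporter HepG2 system; 24 h treatment; reporter mRNA read by RT-PCR/CE fluorescence; bidirectional fit vs DMSO.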

[12] = ATG_PXRE_CIS: Attagene CIS-FACTORIAL HepG2 Assay for human Pregnane X Receptor Element (PXRE) (AID 2282957); details: HepG2 Attagene CIS-FACTORIAL PXRE reporter, mRNA; actives raise or lower the signal
Procedure, shortened: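 HepG2 cells transiently transfected with cis-regulated multiple reporter transcription units; endogenous factor activity measured as reporter mRNA 24 h after dosing. RT-PCR, fluorescent primer extension, HpaI digestion, capillary electrophoresis; bidirectional fit versus DMSO baseline.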

[13] = ATG_PPRE_CIS: Attagene CIS-FACTORIAL HepG2 Assay for human Peroxisome Proliferator-activated Response Element (PPRE) (AID 2282958); details: HepG2 PPRE cis-element reporter, Attagene transcription factor profiling; actives raise or lower the signal
Procedure, shortened: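 HepG2 cells are transiently transfected with multiplexed cis-promoter reporter units to report endogenous PPAR activity. After 24 h dosing, reporter mRNA is read by RT-PCR and capillary electrophoresis. Fitting is bidirectional against DMSO.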

[14] = ATG_RORE_CIS: Attagene CIS-FACTORIAL HepG2 Assay for human RAR-related Orphan Receptor Element (RORE) (AID 2282959); details: HepG2 Attagene cis-factorial RORE reporter, mRNA; actives raise or lower the signal
Procedure, shortened: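 HepG2 cells carrying transiently transfected cis-regulated reporter units; RORE-driven reporter mRNA quantified 24 h post-dosing by RT-PCR, 6-FAM primer extension, HpaI digestion and capillary electrophoresis. Bidirectional fit versus DMSO.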

[15] = ATG_Sox_CIS: Attagene CIS-FACTORIAL HepG2 Assay for human SRY-box transcription factor (SOX) (AID 2282960); details: HepG2 Attagene cis-factorial SOX reporter, mRNA; actives raise or lower the signal
Procedure, shortened: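 HepG2 cells transiently transfected with multiple cis-regulated reporter units, then dosed for 24 h. Reporter mRNA quantified by RT-PCR, fluorescent labelling, HpaI digestion and capillary electrophoresis; bidirectional fit versus DMSO.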

[16] = molecular target: Transcription factor Sp1 (Homo sapiens) (UniProt P08047); experiment: ATG_Sp1_CIS: Attagene CIS-FACTORIAL HepG2 Assay for human Specificity Protein 1 (Sp1) (AID 2282961); details: HepG2 Sp1 cis-reporter transcription, actives raise or lower the signal
Procedure, shortened: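 HepG2 cells transiently transfected with multiplexed cis-regulated reporter constructs, chemical exposure 24 h. Reporter mRNA quantified by RT-PCR with capillary electrophoresis; bidirectional fit relative to DMSO.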

[17] = molecular target: Signal transducer and activator of transcription 3 (Homo sapiens) (UniProt P40763); experiment: ATG_STAT3_CIS: Attagene CIS-FACTORIAL HepG2 Assay for human Signal Transducer and Activator of Transcription 3 (STAT3) (AID 2282963); details: HepG2, Attagene cis-factorial STAT3 reporter transcription; actives raise or lower the signal
Procedure, shortened: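 HepG2 cells transiently transfected with cis-element-driven multiple reporter transcription units; after 24 h chemical exposure, reporter mRNA measured by RT-PCR, 6-FAM primer-extension labelling, HpaI digestion and capillary electrophoresis. Bidirectional fitting versus DMSO baseline.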

[18] = ATG_TA_CIS: Attagene CIS-FACTORIAL HepG2 Assay for human TA Basal Promoter (AID 2282964); details: HepG2 Attagene CIS-factorial TA basal promoter reporter; actives raise or lower the signal
Procedure, shortened: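 Transfected HepG2, 24 h compound exposure; RNA → RT-PCR → FAM primer extension → HpaI cut → CE fluorescence. Gain/loss-of-signal fitted against DMSO negative control. Background-control readout.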

[19] = ATG_SREBP_CIS: Attagene CIS-FACTORIAL HepG2 Assay for human Sterol Regulatory Element Binding (SREBP) (AID 2282962); details: HepG2 Attagene cis-factorial SREBP reporter, mRNA; actives raise or lower the signal
Procedure, shortened: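 mRNA induction of transfected cis-promoter reporters in HepG2 cells, 24 h post-dose. Detection: RT-PCR with 6-FAM-labelled products, HpaI digest, capillary electrophoresis. DMSO served as negative control and baseline.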

Measured: AC50

Hepatocyte nuclear factor 6 (Homo sapiens), sequence (Q9UBC0 whole entry, looked up): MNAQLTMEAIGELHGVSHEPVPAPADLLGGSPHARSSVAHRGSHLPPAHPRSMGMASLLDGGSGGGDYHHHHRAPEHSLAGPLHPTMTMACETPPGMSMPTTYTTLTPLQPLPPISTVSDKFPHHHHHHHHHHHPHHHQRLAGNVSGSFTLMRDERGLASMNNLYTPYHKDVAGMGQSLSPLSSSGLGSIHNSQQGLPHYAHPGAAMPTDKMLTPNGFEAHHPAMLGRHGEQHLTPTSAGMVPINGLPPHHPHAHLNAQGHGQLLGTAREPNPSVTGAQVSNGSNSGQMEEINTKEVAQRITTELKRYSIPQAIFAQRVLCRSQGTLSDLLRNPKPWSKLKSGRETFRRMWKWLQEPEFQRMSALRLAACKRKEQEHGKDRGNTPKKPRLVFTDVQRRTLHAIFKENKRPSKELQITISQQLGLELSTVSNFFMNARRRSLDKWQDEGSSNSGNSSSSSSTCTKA
Paired box protein Pax-6 (Homo sapiens), sequence (P26367 whole entry, looked up): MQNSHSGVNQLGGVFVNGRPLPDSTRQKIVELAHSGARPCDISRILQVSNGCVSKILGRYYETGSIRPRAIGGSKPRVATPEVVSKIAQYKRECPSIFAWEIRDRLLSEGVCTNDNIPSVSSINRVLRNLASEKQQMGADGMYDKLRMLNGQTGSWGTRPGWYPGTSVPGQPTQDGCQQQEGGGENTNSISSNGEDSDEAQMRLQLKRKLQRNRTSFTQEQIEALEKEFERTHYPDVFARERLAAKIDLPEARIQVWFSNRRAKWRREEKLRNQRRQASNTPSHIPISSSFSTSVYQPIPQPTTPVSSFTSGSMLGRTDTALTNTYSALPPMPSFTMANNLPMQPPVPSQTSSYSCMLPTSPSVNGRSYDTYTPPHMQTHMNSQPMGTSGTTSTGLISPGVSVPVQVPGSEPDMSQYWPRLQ
Signal transducer and activator of transcription 3 (Homo sapiens), sequence (P40763 whole entry, looked up): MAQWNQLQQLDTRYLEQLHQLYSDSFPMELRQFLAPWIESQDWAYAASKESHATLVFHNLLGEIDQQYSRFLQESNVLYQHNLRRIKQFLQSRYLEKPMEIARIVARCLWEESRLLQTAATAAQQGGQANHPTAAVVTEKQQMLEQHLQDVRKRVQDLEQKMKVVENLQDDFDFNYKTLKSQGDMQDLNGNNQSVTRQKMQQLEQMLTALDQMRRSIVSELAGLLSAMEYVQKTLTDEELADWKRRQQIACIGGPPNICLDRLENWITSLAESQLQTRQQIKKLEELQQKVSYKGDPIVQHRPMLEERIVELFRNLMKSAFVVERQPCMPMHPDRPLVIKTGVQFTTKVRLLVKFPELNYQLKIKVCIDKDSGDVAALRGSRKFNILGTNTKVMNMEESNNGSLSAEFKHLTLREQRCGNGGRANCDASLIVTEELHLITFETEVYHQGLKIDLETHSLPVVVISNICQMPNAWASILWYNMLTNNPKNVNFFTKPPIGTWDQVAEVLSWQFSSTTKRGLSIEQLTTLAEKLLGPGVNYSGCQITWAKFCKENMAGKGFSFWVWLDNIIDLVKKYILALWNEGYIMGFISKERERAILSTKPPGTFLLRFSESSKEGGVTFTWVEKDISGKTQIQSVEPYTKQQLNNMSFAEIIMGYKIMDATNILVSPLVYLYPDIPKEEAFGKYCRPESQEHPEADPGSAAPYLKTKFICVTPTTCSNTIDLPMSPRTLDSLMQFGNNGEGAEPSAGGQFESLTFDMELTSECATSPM
Hypoxia-inducible factor 1-alpha (Homo sapiens), sequence (Q16665 whole entry, looked up): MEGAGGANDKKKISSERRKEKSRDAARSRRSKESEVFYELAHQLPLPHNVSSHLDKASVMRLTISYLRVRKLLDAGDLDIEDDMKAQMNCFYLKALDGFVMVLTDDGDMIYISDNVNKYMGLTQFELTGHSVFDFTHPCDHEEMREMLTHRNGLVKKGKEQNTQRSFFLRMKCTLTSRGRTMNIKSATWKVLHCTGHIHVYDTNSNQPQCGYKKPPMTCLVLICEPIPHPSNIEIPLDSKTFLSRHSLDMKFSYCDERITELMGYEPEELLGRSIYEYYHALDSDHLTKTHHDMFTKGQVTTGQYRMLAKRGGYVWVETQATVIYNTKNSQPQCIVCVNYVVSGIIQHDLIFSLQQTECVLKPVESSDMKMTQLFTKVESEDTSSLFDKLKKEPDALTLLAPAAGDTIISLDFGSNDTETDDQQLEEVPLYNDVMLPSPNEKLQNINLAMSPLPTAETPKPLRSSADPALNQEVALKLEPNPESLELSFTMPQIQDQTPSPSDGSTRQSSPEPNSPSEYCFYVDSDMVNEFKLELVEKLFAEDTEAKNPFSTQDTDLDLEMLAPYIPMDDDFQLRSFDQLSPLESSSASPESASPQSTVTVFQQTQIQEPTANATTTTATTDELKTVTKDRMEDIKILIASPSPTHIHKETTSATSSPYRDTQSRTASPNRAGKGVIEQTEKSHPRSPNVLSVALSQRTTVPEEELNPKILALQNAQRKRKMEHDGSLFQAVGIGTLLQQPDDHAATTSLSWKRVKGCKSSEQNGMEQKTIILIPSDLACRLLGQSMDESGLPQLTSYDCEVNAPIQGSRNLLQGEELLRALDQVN
Heat shock factor protein 1 (Homo sapiens), sequence (Q00613 whole entry, looked up, the tested form may be a part): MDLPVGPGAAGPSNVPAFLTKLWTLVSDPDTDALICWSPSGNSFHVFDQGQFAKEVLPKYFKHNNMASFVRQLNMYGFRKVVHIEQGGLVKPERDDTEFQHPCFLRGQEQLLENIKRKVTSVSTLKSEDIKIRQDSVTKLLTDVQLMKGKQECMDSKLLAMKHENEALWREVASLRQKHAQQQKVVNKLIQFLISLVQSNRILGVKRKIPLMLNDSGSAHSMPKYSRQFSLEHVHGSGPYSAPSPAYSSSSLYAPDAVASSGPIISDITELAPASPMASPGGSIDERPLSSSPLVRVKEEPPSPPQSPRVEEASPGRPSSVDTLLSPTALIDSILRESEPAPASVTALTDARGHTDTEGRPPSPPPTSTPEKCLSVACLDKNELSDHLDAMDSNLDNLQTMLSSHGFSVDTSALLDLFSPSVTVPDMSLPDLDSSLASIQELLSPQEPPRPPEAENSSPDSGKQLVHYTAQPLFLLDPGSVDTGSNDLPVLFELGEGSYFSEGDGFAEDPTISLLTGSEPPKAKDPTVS
Transcription factor Sp1 (Homo sapiens), sequence (P08047 whole entry, looked up): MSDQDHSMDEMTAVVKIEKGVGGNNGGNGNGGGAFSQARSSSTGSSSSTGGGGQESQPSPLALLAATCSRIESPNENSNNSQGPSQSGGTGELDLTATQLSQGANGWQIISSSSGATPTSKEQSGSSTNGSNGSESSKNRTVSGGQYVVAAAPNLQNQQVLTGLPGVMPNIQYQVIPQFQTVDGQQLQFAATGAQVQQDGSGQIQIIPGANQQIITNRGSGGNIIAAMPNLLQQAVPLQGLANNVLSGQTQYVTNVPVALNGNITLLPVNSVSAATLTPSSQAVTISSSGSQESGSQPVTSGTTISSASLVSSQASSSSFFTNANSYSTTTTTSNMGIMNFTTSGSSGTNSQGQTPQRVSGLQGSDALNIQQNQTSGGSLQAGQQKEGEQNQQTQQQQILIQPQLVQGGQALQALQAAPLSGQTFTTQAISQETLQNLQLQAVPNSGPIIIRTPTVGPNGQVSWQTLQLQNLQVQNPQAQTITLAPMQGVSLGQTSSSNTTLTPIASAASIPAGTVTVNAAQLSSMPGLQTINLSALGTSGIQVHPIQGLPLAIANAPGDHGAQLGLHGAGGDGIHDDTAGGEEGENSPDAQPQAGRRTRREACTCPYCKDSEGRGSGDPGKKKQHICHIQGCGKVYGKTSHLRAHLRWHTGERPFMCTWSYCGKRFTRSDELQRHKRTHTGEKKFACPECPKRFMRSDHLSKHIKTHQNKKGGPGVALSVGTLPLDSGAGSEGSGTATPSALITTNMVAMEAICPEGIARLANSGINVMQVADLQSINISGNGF

c1ccc(Nc2cccc3ccccc23)cc1
active: [1] 54 µM | [3] 24.8 µM | [7] 51.8 µM | [8] 53.8 µM | [9] 49.7 µM | [11] 33.4 µM | [12] 8.67 µM | [15] 48.1 µM | [16] 47.1 µM
not listed: [19]
inactive: all other assays above

CCCc1ccc(O)c(OC)c1
not listed: [13] | [16]
inactive: all other assays above

Cc1ccc(S(=O)(=O)N=C=O)cc1
not listed: [10]
inactive: all other assays above

CC(=O)OCc1ccccc1
not listed: [10]
inactive: all other assays above
